Here are results for 35 compounds from PubChem BioAssay (NCI).

Structures are written as SMILES. The panel holds about 83,000 compounds, 20% with a hit somewhere; the sample as a whole holds those more often.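 The test compound was applied at a single concentration to cells in 96-well plates for 48 hours, and percent growth was recorded.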 Calls of active or inactive are those of the source. Rule for the calls: active = growth percent below 10; inactive = the rest.

This assay concerns PC-3 prostate. Nature of the assay: NCI-60 one-dose screen, 48 h (100 = growth as untreated, 0 = no growth, -100 = all killed). Particulars: 10 µM unless noted.
For the compound `O=C1/C(=C\c2ccc(Br)o2)SC(=S)N1CCc1ccc(O)cc1`, the growth was 77.2% (inactive).

On to `N#CC1=C(N)Oc2ccc3ccccc3c2C1c1ccccc1` (stereo not given), for which the growth is 40.6% (inactive).

For `N#CC1=C(N)Oc2ccc3ccccc3c2C1c1ccccc1Cl` (stereo not given), the growth is 46.1% (inactive).

On to `CCSc1sc(-c2ccc(C)cc2)nc1[P+](c1ccccc1)(c1ccccc1)c1ccccc1`, for which the growth was -11.5% (active).

For the compound `Fc1ccc2nc(-c3cc(-c4ccc5c(c4)OCO5)n[nH]3)[nH]c2c1`, the growth is 23.3% (inactive).

As for `CC(=O)c1c(C)[nH]c(-c2nc3ccc(N4CCN(C)CC4)cc3[nH]2)c1-c1ccc2c(c1)OCCO2`, the growth was 45.8% (inactive).

On to `COc1cc2nc(Cl)nc(Nc3cccc(C(=O)/C=C/c4ccc(Br)cc4)c3)c2cc1OC`, for which the growth was 65.5% (inactive).

Take `COc1c(N)c2c(c([N+](=O)[O-])c1OC)C(=O)OC2`: the growth was 96.7% (inactive).

For the compound `N#C/C(=C\c1ccc(-c2cccc(C(F)(F)F)c2)o1)c1nc(-c2ccco2)cs1`, the growth is 90% (inactive).

As to `C=C(C)[C@@H]1CC[C@]2(CN)CC[C@]3(C)[C@H](CC[C@@H]4[C@@](C)(CCCN)[C@H](C(=C)C)CC[C@]43C)[C@@H]12`, the growth was 71.5% (inactive).

Consider `Nc1ccccc1NC(=O)c1ccc(CN2CCC/C(=C\c3ccccn3)C2=O)cc1`, for which the growth was 44% (inactive).

For the compound `O=c1c2sc3ncc(Br)cc3c2ncn1-c1cccc(Cl)c1`, the growth was 81.9% (inactive).

Turning to `CCN1CCN(C(=O)[C@]23CCC(C)(C)C[C@@H]2C2=CC[C@@H]4[C@@]5(C)C/C(=C/c6ccncc6)C(=O)C(C)(C)[C@@H]5CC[C@@]4(C)[C@]2(C)CC3)CC1`, the growth is -5% (active).

`Cc1ccc(-c2nc([P+](c3ccccc3)(c3ccccc3)c3ccccc3)c(N3CCOCC3)o2)cc1`: the growth is -18.8% (active).

`CCCCn1c(-c2ccc(O)cc2)cn2c3c(=O)[nH]c(=O)n(C)c3nc12`: the growth is 68.9% (inactive).

In the case of `CN(C)CCCC1(c2ccc(F)cc2)OCc2cc(-c3ccc(C(F)(F)F)nc3)ccc21` (stereo not given), the growth was 68.7% (inactive).

With `Nc1c2c(nc3ccc(Cl)cc13)CC(c1ccc(O)cc1)CC2=O` (stereo not given), the growth was 49.2% (inactive).

Regarding `N#Cc1c(-c2ccco2)nc2c(c(-c3ccccc3)nn2-c2ccccc2)c1-c1ccc(O)cc1`, the growth is 23.8% (inactive).

As for `COc1ccc(OC)c(-c2c(C#N)c(-c3ccco3)nc3c2c(-c2ccccc2)nn3-c2ccccc2)c1`, the growth is 83.7% (inactive).

For `N#CC1=C(N)Oc2c(c(N)nn2-c2ccccc2)C1c1ccc(Cl)cc1` (stereo not given), the growth was 91.7% (inactive).

As to `O=C(O)c1cccc2c1Cc1cc([N+](=O)[O-])ccc1-2`, the growth is 110% (inactive).

`CCN1CCN(C(=O)[C@]23CCC(C)(C)C[C@H]2C2=CC[C@@H]4[C@@]5(C)CC/C(=N/O)C(C)(C)[C@@H]5CC[C@@]4(C)[C@]2(C)CC3)CC1`: the growth was 39.6% (inactive).

Turning to `Cc1ccc(NC2CC(=O)N(c3c(C)cc(C)cc3C)C2=O)c(C)c1` (stereo not given), the growth was 95.3% (inactive).

With `NCCNc1nc(-c2ccccc2)nc2nc(-c3ccccc3)oc12`, the growth was 80.4% (inactive).

With `CCCCCC1CCCCN1C(=O)OCC` (stereo not given), the growth was 91.9% (inactive).

As for `COc1ccc(-c2cc(/C=C/C(=O)c3ccc(N)cc3)[nH]n2)cc1`, the growth was 26.4% (inactive).

In the case of `COc1ccc2nc(-c3cc(-c4cc(OC)c(OC)c(OC)c4)n[nH]3)[nH]c2c1`, the growth is -22.8% (active).

With `COc1ccc(/C=C(\C#N)c2cc3ccccc3n2S(C)(=O)=O)cc1`, the growth was 80.2% (inactive).

As for `CC1c2ccccc2N(S(=O)(=O)c2ccccc2)C1C` (stereo not given), the growth was 81.4% (inactive).

For the compound `CC1(C)CC[C@]2(C(=O)NCCNCCN)CC[C@]3(C)C(=CC[C@@H]4[C@@]5(C)CCC(=O)C(C)(C)[C@@H]5CC[C@]43C)[C@@H]2C1`, the growth was 40.9% (inactive).

For the compound `C=C(C)[C@@H]1CC[C@]2(C)[C@H](CC[C@@H]3[C@H]4[C@H]5OC[C@@]4(CCC5(C)C)CC[C@]32C)[C@@]1(C)CCCN`, the growth is 64% (inactive).

Take `COc1cc2nc(Cl)nc(Nc3cccc(C(=O)/C=C/c4ccc(F)cc4)c3)c2cc1OC`: the growth is 46.4% (inactive).

Consider `CC[C@H](CC[C@@H](C)[C@H]1CC[C@H]2[C@@H]3/C(=C/c4cccnc4)C(=O)C4=CC(=O)CC[C@]4(C)[C@H]3CC[C@]12C)C(C)C`, for which the growth is 66.7% (inactive).

For `COc1ccc(CCN2C(=O)C(C)(C)SC2=S)cc1OC`, the growth was 98.4% (inactive).

Regarding `C=C(C)[C@@H]1CC[C@]2(C(=O)N3CCN(C)CC3)CC[C@]3(C)[C@H](CC[C@@H]4[C@@]5(C)C/C(=C/c6ccc(C(F)(F)F)cc6)C(=O)C(C)(C)[C@@H]5CC[C@]43C)[C@@H]12`, the growth is 78.8% (inactive).
